Measurements taken from the supplement of paper PMC11732987, “Enantioselective OTUD7B fragment discovery through chemoproteomics screening and high-throughput optimisation” (Communications Chemistry, 2025).

Legend:
Assay in all cases: log2 ratio of Biotin-Ahx-Ub-VS probe labelling (fragment/DMSO); higher = less target engagement (more negative = stronger competition), active = hit call of the paper (q ≤ 0.05, log2 ratio ≤ -1)
Conditions in all cases: compound concentration: 200 uM; treatment time: 3 h
USP19 = target: T1, USP19 (UniProt O94966)
T1 sequence (whole entry): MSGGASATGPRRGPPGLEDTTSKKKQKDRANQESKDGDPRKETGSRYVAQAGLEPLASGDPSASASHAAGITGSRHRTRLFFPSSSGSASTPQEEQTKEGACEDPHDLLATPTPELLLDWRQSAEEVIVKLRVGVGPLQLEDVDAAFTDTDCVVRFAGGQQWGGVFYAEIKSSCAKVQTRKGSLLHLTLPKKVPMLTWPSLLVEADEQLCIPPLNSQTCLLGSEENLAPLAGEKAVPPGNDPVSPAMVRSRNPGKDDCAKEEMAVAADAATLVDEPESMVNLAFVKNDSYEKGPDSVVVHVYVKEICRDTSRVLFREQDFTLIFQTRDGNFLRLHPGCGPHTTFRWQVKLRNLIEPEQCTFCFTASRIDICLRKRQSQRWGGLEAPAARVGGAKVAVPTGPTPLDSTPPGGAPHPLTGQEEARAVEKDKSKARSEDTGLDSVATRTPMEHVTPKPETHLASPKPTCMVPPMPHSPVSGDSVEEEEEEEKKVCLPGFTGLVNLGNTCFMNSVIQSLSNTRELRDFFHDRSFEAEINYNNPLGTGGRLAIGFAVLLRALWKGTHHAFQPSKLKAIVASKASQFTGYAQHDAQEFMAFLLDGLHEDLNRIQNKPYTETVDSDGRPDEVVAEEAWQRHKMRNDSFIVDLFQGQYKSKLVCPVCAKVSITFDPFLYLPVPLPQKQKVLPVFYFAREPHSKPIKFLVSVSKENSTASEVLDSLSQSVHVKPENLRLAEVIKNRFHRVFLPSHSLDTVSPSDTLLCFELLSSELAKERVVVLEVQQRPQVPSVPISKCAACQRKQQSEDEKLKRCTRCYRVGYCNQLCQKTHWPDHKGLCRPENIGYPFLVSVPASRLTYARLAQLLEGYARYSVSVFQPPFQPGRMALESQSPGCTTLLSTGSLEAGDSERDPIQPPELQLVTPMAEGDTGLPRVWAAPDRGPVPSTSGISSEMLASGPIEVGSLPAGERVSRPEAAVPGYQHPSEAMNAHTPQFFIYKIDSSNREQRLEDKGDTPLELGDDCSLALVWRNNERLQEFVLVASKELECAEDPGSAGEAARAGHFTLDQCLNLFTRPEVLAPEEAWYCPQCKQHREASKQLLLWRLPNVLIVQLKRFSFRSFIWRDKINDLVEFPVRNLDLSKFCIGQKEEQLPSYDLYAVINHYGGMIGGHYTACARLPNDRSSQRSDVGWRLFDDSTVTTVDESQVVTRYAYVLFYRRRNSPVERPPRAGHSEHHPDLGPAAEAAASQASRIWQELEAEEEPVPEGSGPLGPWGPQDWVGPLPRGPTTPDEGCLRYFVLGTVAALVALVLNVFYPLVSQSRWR
In short: (§1)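 Each value is an average log2 ratio of fragment to vehicle, tested by unpaired t-test. The underlying Spectronaut label-free quantities were global-median-normalised, and only proteins with ≥2 unique peptides were included. Triplicate HEK293T lysate samples (495 µg) were exposed to fragment at 200 µM or vehicle for 3 h, then to Biotin-Ahx-Ub-VS at 0.5 µM final for 1 h, before NeutrAvidin enrichment of labelled DUBs, LysC and trypsin digestion, and diaPASEF LC-MS/MS.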

USP22 = target: T2, USP22 (UniProt Q9UPT9)
T2 sequence (whole entry): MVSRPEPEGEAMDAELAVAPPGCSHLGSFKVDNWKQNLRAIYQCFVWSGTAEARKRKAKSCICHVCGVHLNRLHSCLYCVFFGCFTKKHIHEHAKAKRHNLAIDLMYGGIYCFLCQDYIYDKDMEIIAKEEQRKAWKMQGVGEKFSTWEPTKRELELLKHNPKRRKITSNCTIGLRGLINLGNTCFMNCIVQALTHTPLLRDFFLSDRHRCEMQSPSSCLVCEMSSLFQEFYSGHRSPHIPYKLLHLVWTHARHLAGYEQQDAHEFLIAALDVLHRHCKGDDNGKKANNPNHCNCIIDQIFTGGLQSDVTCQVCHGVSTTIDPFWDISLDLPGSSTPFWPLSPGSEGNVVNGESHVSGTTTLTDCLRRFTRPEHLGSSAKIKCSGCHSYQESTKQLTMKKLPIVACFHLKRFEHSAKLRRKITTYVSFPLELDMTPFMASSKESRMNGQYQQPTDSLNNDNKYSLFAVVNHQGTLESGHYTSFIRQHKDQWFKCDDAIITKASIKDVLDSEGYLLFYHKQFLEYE
In short: as §1

USP24 = USP24 (UniProt Q9UPU5)
USP24, sequence (Q9UPU5 whole entry): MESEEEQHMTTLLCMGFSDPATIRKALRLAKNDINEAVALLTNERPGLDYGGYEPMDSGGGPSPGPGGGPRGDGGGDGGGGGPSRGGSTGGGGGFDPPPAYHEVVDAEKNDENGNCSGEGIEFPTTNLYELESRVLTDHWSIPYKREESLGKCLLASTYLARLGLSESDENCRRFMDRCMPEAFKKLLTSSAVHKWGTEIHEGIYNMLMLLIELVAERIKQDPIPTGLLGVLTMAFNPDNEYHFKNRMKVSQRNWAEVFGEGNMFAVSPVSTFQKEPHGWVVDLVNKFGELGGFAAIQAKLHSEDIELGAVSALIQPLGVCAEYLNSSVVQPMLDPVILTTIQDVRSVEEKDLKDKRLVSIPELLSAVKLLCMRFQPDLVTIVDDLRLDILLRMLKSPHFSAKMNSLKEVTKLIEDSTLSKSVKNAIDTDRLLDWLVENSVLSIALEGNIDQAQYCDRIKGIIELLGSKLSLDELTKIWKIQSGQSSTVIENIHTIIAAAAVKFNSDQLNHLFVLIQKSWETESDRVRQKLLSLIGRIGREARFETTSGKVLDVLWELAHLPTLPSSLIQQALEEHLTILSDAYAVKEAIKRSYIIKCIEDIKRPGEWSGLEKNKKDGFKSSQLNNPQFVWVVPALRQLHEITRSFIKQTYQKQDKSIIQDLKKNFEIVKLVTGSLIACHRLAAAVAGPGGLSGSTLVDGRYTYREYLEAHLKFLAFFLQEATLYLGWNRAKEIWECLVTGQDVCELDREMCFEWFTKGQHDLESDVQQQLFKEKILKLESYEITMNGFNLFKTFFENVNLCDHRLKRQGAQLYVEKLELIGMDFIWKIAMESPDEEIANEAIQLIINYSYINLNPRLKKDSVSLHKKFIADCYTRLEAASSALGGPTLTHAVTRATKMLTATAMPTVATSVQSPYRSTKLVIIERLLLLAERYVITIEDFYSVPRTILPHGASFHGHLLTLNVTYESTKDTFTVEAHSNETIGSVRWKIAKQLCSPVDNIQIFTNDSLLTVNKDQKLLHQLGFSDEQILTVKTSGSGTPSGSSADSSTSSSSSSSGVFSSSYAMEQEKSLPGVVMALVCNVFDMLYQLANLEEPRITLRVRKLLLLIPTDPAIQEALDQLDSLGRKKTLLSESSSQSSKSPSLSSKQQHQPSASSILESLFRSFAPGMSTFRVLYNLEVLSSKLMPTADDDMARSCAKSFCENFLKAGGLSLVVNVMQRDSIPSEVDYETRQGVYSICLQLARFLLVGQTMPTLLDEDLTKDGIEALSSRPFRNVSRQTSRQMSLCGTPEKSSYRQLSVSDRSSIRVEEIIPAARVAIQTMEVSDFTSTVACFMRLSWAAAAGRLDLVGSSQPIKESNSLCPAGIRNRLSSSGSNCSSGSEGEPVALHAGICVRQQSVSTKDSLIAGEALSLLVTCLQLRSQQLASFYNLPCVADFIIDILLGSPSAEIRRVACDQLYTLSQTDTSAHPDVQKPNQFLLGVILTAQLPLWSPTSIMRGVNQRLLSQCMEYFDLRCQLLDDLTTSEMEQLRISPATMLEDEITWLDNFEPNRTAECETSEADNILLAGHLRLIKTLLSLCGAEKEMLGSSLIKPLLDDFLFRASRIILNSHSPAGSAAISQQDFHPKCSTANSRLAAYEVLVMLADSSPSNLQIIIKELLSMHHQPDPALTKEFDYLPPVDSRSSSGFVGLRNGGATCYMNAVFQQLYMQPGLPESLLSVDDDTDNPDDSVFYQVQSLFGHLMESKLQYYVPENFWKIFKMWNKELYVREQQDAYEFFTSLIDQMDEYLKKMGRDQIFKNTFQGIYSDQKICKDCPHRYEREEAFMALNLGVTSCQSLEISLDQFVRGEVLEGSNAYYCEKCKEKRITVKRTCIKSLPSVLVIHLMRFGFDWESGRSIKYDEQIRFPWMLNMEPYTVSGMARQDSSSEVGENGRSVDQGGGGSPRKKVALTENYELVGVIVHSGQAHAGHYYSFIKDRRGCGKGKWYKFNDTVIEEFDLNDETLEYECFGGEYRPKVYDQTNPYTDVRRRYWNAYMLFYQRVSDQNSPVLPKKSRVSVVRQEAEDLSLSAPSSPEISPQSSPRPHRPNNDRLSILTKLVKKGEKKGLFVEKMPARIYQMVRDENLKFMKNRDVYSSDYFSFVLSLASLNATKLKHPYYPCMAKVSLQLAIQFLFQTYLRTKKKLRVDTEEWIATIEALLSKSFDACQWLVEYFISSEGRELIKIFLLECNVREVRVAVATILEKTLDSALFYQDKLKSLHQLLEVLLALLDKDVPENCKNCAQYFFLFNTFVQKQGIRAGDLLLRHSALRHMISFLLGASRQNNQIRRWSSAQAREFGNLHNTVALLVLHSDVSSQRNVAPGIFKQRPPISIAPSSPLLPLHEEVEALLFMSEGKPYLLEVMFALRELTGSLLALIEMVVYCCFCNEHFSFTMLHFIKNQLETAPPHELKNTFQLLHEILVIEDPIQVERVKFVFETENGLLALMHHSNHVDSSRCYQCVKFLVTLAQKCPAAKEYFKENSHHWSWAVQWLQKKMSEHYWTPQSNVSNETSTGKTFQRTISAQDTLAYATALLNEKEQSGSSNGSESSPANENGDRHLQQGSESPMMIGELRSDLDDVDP
In short: as §1

USP25 = target: T3, USP25 (UniProt Q9UHP3)
T3 sequence (whole entry): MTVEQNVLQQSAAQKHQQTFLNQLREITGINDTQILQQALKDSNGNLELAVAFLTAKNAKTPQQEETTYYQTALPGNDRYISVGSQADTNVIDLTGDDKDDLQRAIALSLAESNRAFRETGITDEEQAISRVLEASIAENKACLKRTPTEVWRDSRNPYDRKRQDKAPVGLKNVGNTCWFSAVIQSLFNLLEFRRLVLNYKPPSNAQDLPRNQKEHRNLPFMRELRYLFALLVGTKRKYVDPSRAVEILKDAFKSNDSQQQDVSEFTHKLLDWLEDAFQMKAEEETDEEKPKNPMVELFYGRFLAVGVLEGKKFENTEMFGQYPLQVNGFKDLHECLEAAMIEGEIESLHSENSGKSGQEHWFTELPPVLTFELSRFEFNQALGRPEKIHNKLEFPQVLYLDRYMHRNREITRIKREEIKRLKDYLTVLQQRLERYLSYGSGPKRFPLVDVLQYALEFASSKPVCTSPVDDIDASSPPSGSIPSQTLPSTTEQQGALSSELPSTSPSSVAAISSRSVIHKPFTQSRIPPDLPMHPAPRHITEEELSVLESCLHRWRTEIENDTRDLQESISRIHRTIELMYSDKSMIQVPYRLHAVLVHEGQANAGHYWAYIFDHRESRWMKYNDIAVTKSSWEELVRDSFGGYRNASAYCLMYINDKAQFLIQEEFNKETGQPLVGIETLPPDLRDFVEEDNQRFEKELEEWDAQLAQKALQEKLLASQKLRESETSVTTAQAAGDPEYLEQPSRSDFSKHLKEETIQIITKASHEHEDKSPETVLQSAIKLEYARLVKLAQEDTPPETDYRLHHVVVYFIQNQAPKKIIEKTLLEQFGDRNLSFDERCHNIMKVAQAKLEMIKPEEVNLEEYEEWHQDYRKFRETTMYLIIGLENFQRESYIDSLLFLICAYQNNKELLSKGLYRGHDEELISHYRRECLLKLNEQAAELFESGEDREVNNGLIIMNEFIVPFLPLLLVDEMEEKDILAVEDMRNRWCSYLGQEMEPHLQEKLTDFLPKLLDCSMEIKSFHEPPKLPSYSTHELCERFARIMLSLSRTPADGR
In short: as §1

USP28 = target: T4, USP28 (UniProt Q96RU2)
T4 sequence (whole entry): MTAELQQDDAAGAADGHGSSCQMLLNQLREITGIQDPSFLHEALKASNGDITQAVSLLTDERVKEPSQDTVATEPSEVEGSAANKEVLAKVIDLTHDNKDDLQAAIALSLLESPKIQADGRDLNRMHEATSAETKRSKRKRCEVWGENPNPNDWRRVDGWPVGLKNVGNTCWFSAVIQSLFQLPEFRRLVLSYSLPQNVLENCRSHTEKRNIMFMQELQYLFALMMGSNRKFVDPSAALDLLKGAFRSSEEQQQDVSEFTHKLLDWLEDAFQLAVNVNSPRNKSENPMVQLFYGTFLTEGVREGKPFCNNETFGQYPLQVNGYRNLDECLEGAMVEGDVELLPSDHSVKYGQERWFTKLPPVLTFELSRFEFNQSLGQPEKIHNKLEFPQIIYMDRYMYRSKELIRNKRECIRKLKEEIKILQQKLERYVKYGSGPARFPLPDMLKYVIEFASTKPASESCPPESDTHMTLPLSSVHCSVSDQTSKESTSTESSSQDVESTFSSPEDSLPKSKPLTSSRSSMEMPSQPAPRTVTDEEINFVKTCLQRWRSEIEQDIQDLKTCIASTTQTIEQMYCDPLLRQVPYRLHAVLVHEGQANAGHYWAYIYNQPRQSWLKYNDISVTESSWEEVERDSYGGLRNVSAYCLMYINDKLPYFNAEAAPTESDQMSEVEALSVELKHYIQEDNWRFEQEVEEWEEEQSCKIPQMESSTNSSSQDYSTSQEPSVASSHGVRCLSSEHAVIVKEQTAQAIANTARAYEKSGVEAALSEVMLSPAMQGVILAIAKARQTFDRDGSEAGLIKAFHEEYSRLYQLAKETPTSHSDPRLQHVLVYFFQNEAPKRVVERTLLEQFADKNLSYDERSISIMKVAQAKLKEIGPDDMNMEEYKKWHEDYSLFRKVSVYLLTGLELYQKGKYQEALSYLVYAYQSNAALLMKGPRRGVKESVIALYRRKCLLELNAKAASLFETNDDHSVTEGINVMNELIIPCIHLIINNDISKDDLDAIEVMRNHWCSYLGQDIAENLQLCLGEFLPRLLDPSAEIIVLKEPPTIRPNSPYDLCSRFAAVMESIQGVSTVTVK
In short: as §1

Measured: log2 ratio of Biotin-Ahx-Ub-VS probe labelling

CNC(=O)C1(NC(=O)CCl)CCCCC1
inactive: USP19 0.162 | USP22 -0.0396 | USP24 0.0556 | USP25 -0.118 | USP28 -0.181
